PubChem BioAssay AID1794842 (National Center for Advancing Translational Sciences (NCATS), 2023)
Hit rate of the full screen: of about 2,800 compounds, fewer than 10 were called active. Not all results are given here. Unmarked numbers belong to inactive results. Calls come from the whole dose curve; as a rule, active = well fitted curve in the direction sought with a large enough effect; inconclusive = small, poorly fitted or top-dose-only effect, or another doubt; inactive = no such curve, though single readings can be large or run the other way.

Each compound was assayed against Metallo-beta-lactamase type 2 (Klebsiella pneumoniae) (UniProt C7C422) (assay: qHTS to identify inhibitors of the New Delhi Metallo-beta-lactamase (NDM): Meropenem screen against the machine-based learning selections.). Conditions: Purified NDM-1, meropenem hydrolysis, absorbance 300 nm; series mostly up to 38.4 µM; activity change, negative = inhibition: at the top concentration.
Description: Assay Submitter (PI): James Inglese Ph.D., Patricia Dranchak Ph.D., Mahesh Aitha Ph.D. Assay Development and Screening Technology Laboratory (ADST) National Center for Advancing Translational Sciences (NCATS), Rockville, MD National Institute of Health (NIH), Bethesda, Maryland The metallo-beta-lactamases (MBL) are a main antibiotic resistance mechanism evolved by bacteria. There is an urgent clinical need for MBL inhibitors to mitigate this growing threat. To support a machine-based learning study, qHTS has been used to experimentally test inhibitors identified by prediction tools.
PROTOCOL TABLE (as described by Inglese et al., 2007) SEQUENCE No. (e.g., 1, 2, 3, etc.); […] (e.g., enzyme, Incubation, Reagent, etc.); VALUE; DESCRIPTION Primary Screen 1; NDM-1; 4 uL of 3 nM enzyme [2 nM final] in 50 mM HEPES (pH 7.0), 1 uM […], 0.01% Tween20; Use BioRaptr to dispense into two sets of Aurora black, clear bottom high base 1536-well plates 2; Compounds; 23 nL; Use Pin Tool (Wako) to transfer DMSO control and library compounds in DMSO 3; Incubate; >30 min 4a; Reagent; 2 uL of 50 uM nitrocefin [16.7 uM final] to one set of assay plates 4b; Reagent; 2 uL of 150 uM meropenem [50 uM final] to second set of assay plates 5a; Incubate; 15 min 5b; Incubate; 30 min 6a; Detector; Absorbance at 485 nm (bandwidth = 5 nm, 25 flashes/well) on Tecan Infinity 6b; Detector; Absorbance at 300 nm (bandwidth = 5 nm, 25 flashes/well) on Tecan Infinity NOTES (numbers refer to sequence above) 1; Column 1 of each plate received assay buffer without enzyme and columns 2-48 received enzyme for a final assay concentration of 2 nM. 2; Control plate contained DMSO in columns 1, 2, 3, and 4. 3; Compound interaction with enzyme. 4; Nitrocefin and meropenem substrates were prepared in the same assay buffer as step 1 for a final assay concentration of 16.7 uM and 50 uM, respectively, and added to all wells across respective sets of assay plates. 5; Default reader settings were applied for absorbance read at 485 nm (nitrocefin) or 300 nm (meropenem), bandwidth = 5 nm, 25 flashes/well. References: Inglese J, Shamu CE, Guy RK. 2007. Reporting data from high-throughput screening of small-molecule libraries. Nat Chem Biol. doi:10.1038/nchembio0807-438 Yasgar A, Shinn P, Jadhav A, Auld D, Michael S, Zheng W, Austin CP, Inglese J, Simeonov A. 2008. Compound Management for Quantitative High-Throughput Screening. J Lab Autom 13:79 - 89. doi:10.1016/j.jala.2007.12.004
Note: % of control where 0% means no effect.

Metallo-beta-lactamase type 2 (Klebsiella pneumoniae), sequence (C7C422 whole entry, looked up): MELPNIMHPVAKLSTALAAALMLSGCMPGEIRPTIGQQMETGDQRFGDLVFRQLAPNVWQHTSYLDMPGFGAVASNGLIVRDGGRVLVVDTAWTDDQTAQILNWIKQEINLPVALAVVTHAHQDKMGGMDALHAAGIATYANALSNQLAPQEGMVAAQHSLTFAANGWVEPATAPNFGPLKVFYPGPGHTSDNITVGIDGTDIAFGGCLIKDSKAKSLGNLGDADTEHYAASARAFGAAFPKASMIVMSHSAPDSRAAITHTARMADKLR

Row | SMILES | activity change, negative = inhibition
1 | C[C@@H](NS(=O)(=O)c1ccccc1)c1onc(-c2cccnc2)c1C(=O)O | 2.4% [at 57.5 µM]
2 | C#CCN(C)CC[C@@H]1CC[C@H](O)[C@@H](C(=O)N(C)Cc2ccccc2)O1 | -1.25% [at 57.5 µM]
3 | COCc1cc(C[C@@H]2CC[C@H](O)[C@@H](CNC(=O)C(C)(C)C)O2)no1 | -0.975% [at 57.5 µM]
4 | O=C(NC[C@H]1Cn2c(-c3ccccc3)cnc2CO1)C1CCOCC1 | 4.09% [at 57.5 µM]
5 | O=C(NCc1ccccc1)O[C@H]1COCCN(c2nc3ccccc3o2)C1 | 0.432% [at 57.5 µM]
6 | O=C(Cc1ccccc1)Nc1ccc([C@@H](O)[C@H]2COCC(=O)N2CC2CC2)cc1 | -0.857% [at 57.5 µM]
7 | CC[C@@]1(C(=O)O)C[C@H](C(=O)NC(CO)CO)[C@H](c2ccc(OC)cc2)N1C | 24%
8 | O=C(CN1CC2CC(C1)[C@H]1CCCC(=O)N1C2)NCc1cc(F)ccc1F (stereo partly specified) | 1.21%
9 | NCCn1cc(C(=O)NCC(O)c2ccccc2C(F)(F)F)nn1 (stereo unspecified) | -3.94%
10 | C[C@@H](NC(=O)c1cccs1)c1onc(-c2ccc(F)cc2)c1C(=O)O | 3.33% [at 57.5 µM]
11 | O=[N+]([O-])c1cccc(-c2noc([C@@H]3C[C@@H](O)CN3Cc3ccccc3)n2)c1 | 2.26% [at 57.5 µM]
12 | CC(C)c1noc(-c2cccn3c(CNC(=O)c4cccc5[nH]ccc45)nnc23)n1 | 5.92%
13 | CN(C)c1nccnc1OC1CCN(C(=O)CCCc2ccccc2)C1 (stereo unspecified) | -0.852%
14 | Cc1cc(C(=O)NCCc2csc(-c3cccnc3)n2)cc(S(N)(=O)=O)c1C | 2.03%
15 | CC1(C)[C@H](Cc2cc(CCO)on2)C[C@@H]1N(S(C)(=O)=O)S(C)(=O)=O | 13.4% [at 57.5 µM]
16 | CC(C)CCN1CCNC(=O)C1CC(=O)N(Cc1nccs1)C1CC1 (stereo unspecified) | 5.54%
17 | Cn1c(CN2CCOCC2)nnc1C1CCN(c2ncccc2C#N)CC1 | 0.311%
18 | CCCCNC(=O)c1cccc(CN2C(=O)CC(c3ccccc3C)C(C(=O)OCC)=C2C)c1 (stereo unspecified) | 5.31%
19 | Cn1cnc2cc(-c3ccc(CO)cc3)cc(C(=O)NCc3cccnc3)c21 | 15% [at 57.5 µM]
20 | Cc1cc(F)ccc1OC1CN(Cc2ccc(F)cc2)C1 | -0.758% [at 57.5 µM]
21 | COc1ccc(-c2noc([C@@H]3Cc4nc[nH]c4CN3Cc3ccc(NC(C)=O)cc3)n2)cc1 | 10.7%

Row | SMILES | activity change, negative = inhibition
22 | CC1(C)C[C@H](NC(=O)c2ccccc2)[C@@]2(CCC(=O)NCCN3CCOCC3)CC[C@](C)(O)C[C@@H]12 | 0.402%
23 | CC(C)(C)c1ccc(C(=O)Nc2nc3c(s2)C[C@@H]2[C@](C)(CO)[C@H](O)CC[C@@]2(C)[C@@H]3CC(=O)NC2CC2)cc1 | 1.17%
24 | O=C(COc1ccccc1Cl)N1CCCC(O)(CN2CCCC2)C1 (stereo unspecified) | -0.507%
25 | COCC(=O)NC[C@@H]1C=C(C)[C@H](CC(=O)Nc2ccccn2)C[C@H]1C(C)C | 2.59% [at 57.5 µM]
26 | Cc1cnccc1N1CCCN(C(=O)c2cccc(C3CCCNC3)c2)CC1 (stereo unspecified) | -1.96%
27 | COC(=O)[C@@H]1Cc2ncn(C)c2CN1C(=O)c1ccc(-c2ccccc2)cc1 | 15% [at 57.5 µM]
28 | NC(=O)[C@H](Cc1cccs1)NC(=O)C1=C[C@@H](NC(=O)c2ccc(F)c(Cl)c2)[C@@H](O)[C@H](O)C1 | 0.292%
29 | COc1ccc(CN2CCNc3cc(Nc4cccnc4)ncc3C2)cc1O | 3.47% [at 57.5 µM]
30 | CN1C[C@H](NCc2cccc(Cl)c2)CCC[C@@H](C(=O)NC2CC2)CC1=O | 0.224% [at 57.5 µM]
31 | COc1ccc(CCC(=O)N2CCC(N3CC4CC(C3)[C@H]3CCCC(=O)N3C4)CC2)cc1 (stereo partly specified) | -0.571%
32 | COC[C@H]1CCCN1C(=O)C[C@@H]1O[C@H](CNS(C)(=O)=O)[C@@H](O)[C@H]1O | 19.9% [at 57.5 µM]
33 | CN[C@@H](CO)C(=O)NCc1nc(-c2cccc(F)c2)c(-c2ccccn2)[nH]1 | 29%
34 | COc1ccc(-c2nc3ccncc3[nH]2)cc1 | 21.9% [at 76.7 µM]
35 | CC(=O)N1CCC(N[C@H]2CC(C)(C)[C@@H]3C[C@@](C)(O)CC[C@]23CCC(=O)NCCN2CCOCC2)CC1 | -0.0233%
36 | CC(O)CNS(=O)(=O)c1cccc(C(=O)Nc2cccc3c2CCC3)c1 (stereo unspecified) | 2.1%
37 | COCCN1C(=O)CCc2cc(NC(=O)c3ccc(C)c(C)c3)ccc21 | 10.8%
38 | OC[C@H]1CCN(c2ccnc3c(C(F)(F)F)cccc23)C[C@H]1O | 1.06%
39 | CC1CCN([C@@H]2[C@H](O)[C@H](CO)O[C@@H]2CNC(=O)c2ccccc2)CC1 | 18.5% [at 57.5 µM]
40 | CC(=O)N1CCC(N2C[C@@H]3OCC(=O)N[C@@H]3C2)CC1 | 1.4% [at 76.7 µM]
41 | NC(=O)c1cccc(-c2n[nH]c3c2CC(=O)N(CC2CCOCC2)C3)c1 | 5.77% [at 57.5 µM]
42 | O=c1c2nc(-c3cccc(O)c3)ccc2ncn1Cc1ccccn1 | 13.6% [at 57.5 µM]

Row | SMILES | activity change, negative = inhibition
43 | Cc1cc(C(=O)N[C@H]2[C@H](O)[C@H](O)C[C@@H]2c2cccnc2)no1 | 0.945% [at 57.5 µM]
44 | COc1ccc(F)c(CN2CCCC(O)(CN(C)Cc3cc(C)on3)C2=O)c1 (stereo unspecified) | 11.8%
45 | O=C(Nc1cccnc1)c1ccnc(-c2nnc3ccc(Nc4ccccc4)nn23)c1 | 28.9% [at 57.5 µM]
46 | CCc1nc2c(c(-c3ccc(Cl)cc3)n1)CCN(Cc1ccc(F)cc1)CC2 | -1.49%
47 | COCc1cn(C[C@H]2C[C@@H](NCc3nccs3)[C@H](O)[C@@H]2O)nn1 | 47.1%
48 | NC(=O)[C@H](Cc1cccs1)NC(=O)C1=C[C@@H](NC(=O)NC2CCCCC2)[C@@H](O)[C@H](O)C1 | -0.293%
49 | CC(C)C1CN(C(=O)c2ccccc2-c2ncc[nH]2)CCC(=O)N1CC1CC1 (stereo unspecified) | -1.59%
50 | COC(=O)[C@H]1CN(C(C)=O)CCN1C(C)=O | -0.0382% [at 76.7 µM]
51 | O=C(Cc1csc(-c2ccccc2)n1)N[C@H](c1ccccn1)C1CC(O)C1 (stereo partly specified) | 7.84%
52 | Cc1cn(CC(=O)NC2CCOC3(CCOCC3)C2)c(=O)[nH]c1=O (stereo unspecified) | -0.851%
53 | O=C1CN(C(=O)[C@H]2CN(Cc3ccccc3)C[C@H]2C(=O)O)CCN1 | 50.1%
54 | Cc1noc(C2CC3(CCN(C(=O)C4CCC4)CC3)CN2C)n1 (stereo unspecified) | 1.47%
55 | Cc1ncsc1CCC(=O)N[C@@H]1CCOC[C@H]1OCC(=O)O | 24.4%
56 | Cc1cc2c(cc1C(=O)N[C@H](c1ccccn1)C1CC(O)C1)OCCO2 (stereo partly specified) | 2.04%
57 | Cc1ccn2c(C(=O)N3CCCC(c4[nH]ncc4-c4ccccc4)C3)nnc2n1 (stereo unspecified) | 3.57%
58 | c1cncc(Nc2cc3c(cn2)CN(Cc2ccsc2)CCN3)c1 | 6.63% [at 57.5 µM]
59 | CC[C@@]1(O)CCN(C(=O)c2cccc(CCC(C)(C)O)c2)C[C@H]1O | 1.82%
60 | O=C(c1ccoc1)N1CCCC(CCc2ccc(F)c(F)c2)C1 (stereo unspecified) | -0.603%
61 | Cc1cc(C)c(CNC(=O)c2nc(-c3cccc(O)c3)cc3[nH]ccc23)c(=O)[nH]1 | 15.9% [at 57.5 µM]
